From PubChem
Most compounds without a hit are left out; they make up all but 5.8% or so of the library.
Gal4-VP16 FLuc: counter-screen for ROR gamma inhibitors: Gal4-VP16 reporter | hit rate 3.5% among 310,000 | Potency, µM (doses to about 53.6 µM), without a hit: at the highest dose activity, negative = inhibition, most hits filed as inhibitors | AID 2546 | Drosophila S2 Gal4-VP16 UAS-luciferase, luminescence, 20 h;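 further: Gal4-VP16 expression switched on by copper sulfate through the metallothionein promoter; potency means the concentration at half of the fitted maximal effect; on the % scale 0 is the no-effect control and ±100 the full control effect; nearly all actives have a fitted effect of over 50% in size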
TRPV1 PAM: human TRPV1 potentiation; potentiation, % at 8.33 µM; Q8NER1; TRPV1-expressing cells, Fluo-8 calcium influx, capsaicin EC20 potentiation; hit rate 0.02% among 320,000; in the data active means potentiation above about 80%; inconclusive means between about 30% and that limit; further: 0% is about no effect
Target sequence (Q8NER1 whole entry, looked up): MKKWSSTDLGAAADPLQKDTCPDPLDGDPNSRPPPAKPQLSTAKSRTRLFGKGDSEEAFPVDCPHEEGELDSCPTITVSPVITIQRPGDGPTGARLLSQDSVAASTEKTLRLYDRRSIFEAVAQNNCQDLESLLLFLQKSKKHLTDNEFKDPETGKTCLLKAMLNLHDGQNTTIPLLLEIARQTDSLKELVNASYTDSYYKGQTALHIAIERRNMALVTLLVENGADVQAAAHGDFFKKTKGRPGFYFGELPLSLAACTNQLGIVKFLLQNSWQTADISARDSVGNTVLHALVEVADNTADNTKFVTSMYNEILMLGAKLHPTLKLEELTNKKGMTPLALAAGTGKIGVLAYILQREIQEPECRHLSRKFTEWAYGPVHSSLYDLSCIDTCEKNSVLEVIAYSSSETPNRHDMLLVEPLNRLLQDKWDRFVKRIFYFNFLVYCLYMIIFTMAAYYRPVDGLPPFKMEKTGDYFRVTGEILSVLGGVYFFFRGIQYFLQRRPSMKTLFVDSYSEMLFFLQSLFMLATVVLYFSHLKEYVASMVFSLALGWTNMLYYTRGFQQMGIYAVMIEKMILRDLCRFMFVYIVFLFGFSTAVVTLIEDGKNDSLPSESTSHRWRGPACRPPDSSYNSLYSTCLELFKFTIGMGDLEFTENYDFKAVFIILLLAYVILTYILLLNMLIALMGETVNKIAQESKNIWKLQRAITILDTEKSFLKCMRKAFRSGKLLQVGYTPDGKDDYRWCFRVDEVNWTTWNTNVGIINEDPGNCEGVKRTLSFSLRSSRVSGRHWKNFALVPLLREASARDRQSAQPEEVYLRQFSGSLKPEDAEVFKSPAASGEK
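Fluo-8 calcium influx in TRPV1-expressing cells, kinetic read (ex 480/em 520 nm). Compound added and read 3 min for agonist activity, followed by capsaicin at EC20 final and 2 min further read for enhancement.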
TRPV1 agonist: agonists of human vanilloid receptor 1 (TRPV1). hit rate 0.19% among 320,000. TRPV1-expressing cells, Fluo-8 calcium influx, agonist mode. AID 540275. activation, % at 8.33 µM. Q8NER1; in the data active means activation above about 80%; inconclusive means between about 30% and that limit; further: 0% is about no effect
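TRPV1-expressing cells were cultured overnight at 35.5C and loaded with Fluo-8 calcium dye for 40 to 90 min at room temperature. After a 10 s baseline, compound was added and calcium influx was read kinetically for 3 min (ex 480/em 520 nm).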
RORg inh: inhibitors of mouse ROR gamma transcriptional activity; Potency, µM (titrated, usually from 53.6 µM), inactives show at the highest dose activity change, negative = inhibition, most hits filed as inhibitors; hit rate 5.4% among 310,000; P51450; Drosophila S2 Gal4-RORgamma UAS-luciferase reporter, 20 h; further: potency means the concentration at half of the fitted maximal effect; on the % scale 0 is the no-effect control and ±100 the full control effect; nearly all actives have a fitted effect of over 60% in size
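A Gal4/UAS one-hybrid system in insect cells: metallothionein-promoter Gal4–ROR gamma fusion plus Photinus luciferase reporter. Copper sulfate 700 uM final, 20 hr ambient incubation, luminescent detection after 10 min with reagent.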
uPA generation: inhibitors of cell surface uPA generation | Potency, µM (highest dose often 38.3 µM), for the others: at the highest dose activity change, negative = inhibition, actives largely listed as inhibitors | hit rate 0.31% among 330,000 | cell surface uPA generation assay, qHTS; active means well fitted inhibition curve with a large enough effect; inconclusive means small, poorly fitted or top-dose-only effect; inactive means no such curve, though single readings can be large or run the other way; tested in mouse RAW 264.7 cells; further: potency means the concentration at half of the fitted maximal effect; on the % scale 0 is the no-effect control and ±100 the full control effect; nearly all actives have a fitted effect of over 55% in size
An asterisk follows results filed as active; ? = inconclusive; . = no result given; ! = repeats disagree; [ ] = remark or other dose. Unless noted, the call rests on the fitted dose curve; in most records, active means well fitted curve in the direction sought with a large enough effect; inconclusive means small, poorly fitted or top-dose-only effect, or another doubt; inactive means no such curve, though single readings can be large; an effect the other way counts as inactive or inconclusive.

SMILES	Gal4-VP16 FLuc	TRPV1 PAM	TRPV1 agonist	RORg inh	uPA generation
CCOc1ncccc1C(=O)Nc1ccc(C)cn1	-7%	7	9	10%	-13%
Cc1cc(NC2CCCC2)n2nc(C)c(-c3ccccc3)c2n1	5%	-12	21	-44%	1%
N[C@H](CSCc1ccccc1)C(=O)Nc1ccc([N+](=O)[O-])cc1	-3%	-24	?	33%	-1%
CN1C(=O)C2(NC(=O)c3ccccc3N2C)c2ccccc21 (stereo unspecified)	3%	-4	-3	1%	9%
C/C(=N\NC(=O)Cc1c[nH]c2ccccc12)c1ccc2ccccc2c1	-12%	-14	?	?	-1%
Cc1ccc2nc(NC(=O)CSCC(=O)OCC(=O)c3ccccc3)sc2c1	2.2µM*	-2	0	5µM*	2%
COc1ccc2cc(-c3cc(C(=O)OCC(=O)Nc4c(C)n(C)n(-c5ccccc5)c4=O)c4ccccc4n3)ccc2c1	?	7	1	7.1µM*	-9%
COc1ccc(/C=N/Nc2nc(N3CCCC3)nc(N3CCCC3)n2)cc1O	-8%	-23	?	11µM*	-8%
OCc1ccc(-c2ccc(-c3ccc(CO)s3)o2)s1	1.6µM*	.	.	0.63µM*	.
O=c1[nH]c(NNC(=S)NCc2ccccc2)nc2c1C1(CCCCC1)Cc1ccccc1-2	2.8µM*	11	-2	2.5µM*	-7%
CCc1c(C)nc(SCC(=O)N2CC(C)OC(C)C2)[nH]c1=O (stereo unspecified)	.	2	2	.	1%
C(=N\NC1=Nc2cccc3cccc1c23)/c1cccnc1	-6%	0	8	?	-5%
COc1ccc(C#Cc2ccc3c(=O)c4ccccc4n(C)c3c2)cc1	6%	20	2	18%	14%
O=C(O)c1c(Cl)c(Cl)c(Cl)c(Cl)c1-c1c2cc(I)c(=O)c(I)c-2oc2c(I)c(O)c(I)cc12	?	.	.	14µM*	.
Cc1ccc(NC(=O)C(SCC(=O)O)c2ccccc2)cc1C (stereo unspecified)	19%	-10	2	?	-3%
CCn1c(C(=O)N2CCC(C(=O)NCCCSC3CCCCC3)CC2)cc2sccc21	14µM*	-10	13	-60%	-23%
Cn1ncc2c(O/N=C(\N)c3ccc(C(F)(F)F)cc3)ncnc21	?	?	-1	-43%	2.8µM*
O=C(Cc1ccccc1[N+](=O)[O-])NCCCc1ccccc1	-3%	-7	?	0.22µM*	2%
C/C=C\C1=CCCC1Nc1ncnc2ccc(-c3c(C)noc3C)cc12 (stereo unspecified)	?	.	.	11µM*	.
Clc1ccc(-n2cc(COCc3ccccc3)nn2)cc1	?	-7	?	?	0%
Cc1ccccc1NC(=S)NNC(=O)c1ccncc1	-4%	5	1	10µM*	2%
CSc1cccc(NS(=O)(=O)c2ccc3c(c2)CCN3C(C)=O)c1	4.5µM*	-8	4	?	?
CC1(C)CC2(C)OC(=N)C1(C#N)C2(C#N)C#N (stereo unspecified)	?	1	-5	7.9µM*	-5%
CCC(=O)Nc1ccc(C(=O)NNC(=O)COc2cccc(C)c2)cc1	-13%	-2	19	-10%	-7%
COc1cccc(C2CC(=O)Nc3cc4c(cc32)CCC4)c1 (stereo unspecified)	13µM*	23	12	?	11µM*
SMILES	Gal4-VP16 FLuc	TRPV1 PAM	TRPV1 agonist	RORg inh	uPA generation
Cn1c(NC(=O)c2cccs2)cc(=O)n(C)c1=O	0%	12	0	8%	4%
COc1ccc(OC)c(/C=C/C(=O)c2ccc3c(c2)OCCO3)c1	-25%	-3	7	10µM*	?
O=C1C2CC=CCC2C(=O)N1c1ccc(N2CCN(c3ccccn3)CC2)c([N+](=O)[O-])c1 (stereo unspecified)	4.5µM*	-2	15	-81%	-10%
Cc1[nH]n(-c2ccccc2)c(=O)c1/C=N\NC(=O)C1COc2ccccc2O1 (stereo unspecified)	1.1µM*	6	-1	0.79µM*	-12%
COc1ccccc1-c1cc(C(F)(F)F)nc(S(=O)(=O)CCCC(=O)N2CCOCC2)n1	7.1µM*	-11	17	5.6µM*	-8%
C/C(=N\Nc1nccnc1Cl)c1ccc(O)cc1	8%	5	-4	11%	-10%
CCOC(=O)c1cccc(NC(=O)COc2nsnc2N2CCOCC2)c1	2%	24	-6	11%	9%
Cc1[nH]n(-c2ccccc2)c(=O)c1/C=N/N1C(=O)c2ccc3c4c(ccc(c24)C1=O)CC3	?	7	0	10µM*	-13%
Cc1cc(NC(=O)CCS(=O)(=O)c2nc(-c3ccccc3)cc(C(F)(F)F)n2)no1	7%	-12	7	-4%	-8%
Cc1ccc(NC(=S)Nc2cccc3ccccc23)cc1F	7.9µM*	-9	-13	11µM*	-18%
O=C(/C=C/c1cccnc1)/C=C/c1cccnc1	5µM*	4	5	5µM*	?
CCOc1cc(N2CCOCC2)c(OCC)cc1NC(=O)CN1CCSC1=O	.	-2	-2	.	-8%
CC(C)C(NC(=O)c1ccccc1F)C(=O)NCc1ccc(S(=O)(=O)N2CCOCC2)cc1 (stereo unspecified)	.	-11	-3	.	0%
C=CCNC(=S)N/N=C1\CCS(=O)(=O)c2ccccc21	?	19	-3	18µM*	12%
c1ccc2[nH]c(CCCc3nc4ccccc4[nH]3)nc2c1	2%	-3	-1	-2%	-2%
O=C(c1ccc(-n2c(SCc3cccc(F)c3)nc3ccccc3c2=O)cc1)N1CCOCC1	-3%	-9	87*	?	7%
COC(=O)c1ccc(/C=N/Nc2nc(-c3ccccc3)cs2)cc1	-11%	8	4	-22%	10%
COc1ccc(NC(=S)Nc2cc(-c3ccccc3)[nH]n2)cc1Cl	2µM*	?	8	2.8µM*	.
CNS(=O)(=O)c1cc2c3c(cccc3c1)C(=O)NC2=O	1%	-7	3	17%	7.1µM*
CCCCc1nc2n[nH]c(N)c2c2c1CCCC2	6%	20	-3	-1%	-3%
COC(=O)C1=C[C@@H](C(=O)OC)C2C3=C(C(=O)[C@@]2(C)NC(=O)c2ccccc2)[C@H](c2ccccc2)n2c(=O)n(-c4ccccc4)c(=O)n2[C@@H]3C1 (stereo partly specified)	-9%	.	.	0%	.
COc1cc(C)c(NC(=S)Nc2cccc(Cl)c2)cc1OC	-30%	19	8	?	3%
COc1ccc(/C(C)=N/OC/C(O)=C(\C#N)c2nc3ccccc3[nH]2)c(OC)c1	?	2	-5	20µM*	12%
CC(=O)NC(C)c1cc(F)c2cccnc2c1O (stereo unspecified)	.	4	1	.	?
O=C(Nc1nnc(-c2ccc3c(c2)CCCC3)o1)c1ccccc1Cl	0.79µM*	5	1	1.3µM*	?
